Screens (PubChem)
This is one part of a sample in which hits are shown more often than they occur.
ER stress death: ER stress cell death inhibition; AID 1010; relative survival (cellular ATP), % at 15 µg/mL (by protocol); CSM14.1 thapsigargin ER stress survival, ATP luminescence; actives 0.33% (n = 48,000);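 active = survival measured by cellular ATP above 50% at 15 µg/ml in the first screen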;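 note: cell death triggered by about 15 µM thapsigargin; ATP read 24 h after thapsigargin was added; plate controls were thapsigargin with DMSO for no effect and DMSO without thapsigargin for full effect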
Numbers without * were called inactive.

SMILES	ER stress death
COc1ccc(C2CC(=O)C3=C(C2)Nc2ccccc2NC3c2cccc(Oc3ccccc3)c2)cc1OC (stereo not drawn)	85*
COc1ccc(C2CC(=O)C3=C(C2)Nc2ccccc2NC3c2ccc3ccccc3c2)cc1 (stereo not drawn)	50*
COc1ccc(CN2CCN(C(=O)c3ccc(-c4ccccc4)cc3)CC2)cc1OC	-6
O=[N+]([O-])c1ccccc1/C=N/Nc1ncc(Br)cn1	12
O=C1/C(=C/c2ccccc2Cl)SC(=S)N1c1ccc(Br)cc1	-4
COc1ccc(C2C3=C(CC(c4ccccc4)CC3=O)Nc3ccccc3N2C(=O)C(C)C)cc1OC (stereo not drawn)	2
COc1cc(CN2CCN(C(=O)c3ccc([N+](=O)[O-])cc3)CC2)cc(OC)c1OC	9
COc1ccc(N(CC(=O)Nc2ccc(Oc3ccccc3)cc2)S(C)(=O)=O)cc1	0
O=C(Nc1ccc(O)c(-c2nc3ccccc3s2)c1)c1cccc(Cl)c1Cl	-1
Cc1cc(C)c(NC(=O)COc2cccc(Br)c2)c(C)c1	8
O=C(Nc1ccccc1)Nc1ccc(S(=O)(=O)N2CCCC2)cc1	-2
COc1ccc(/C=C/C(=O)Nc2ccccc2F)cc1OC	0
CCC(=O)N1c2ccccc2NC2=C(C(=O)CC(c3ccccc3)C2)C1c1ccc(F)cc1 (stereo not drawn)	106*
O=C(Nc1ccc(NC(=S)NC(=O)c2ccco2)cc1)c1cccc(Cl)c1	3
O=C(COc1ccccc1[N+](=O)[O-])Nc1ccc2oc(-c3ccc(Br)cc3)nc2c1	4
Cc1ccc(-c2csc(NC(=O)c3ccccc3Cl)n2)cc1	6
COc1cc2c(cc1NCc1ccc([N+](=O)[O-])cc1)oc1ccccc12	8
O=C(Nc1ccccn1)C(=O)NC1CCCCC1	-11
Cc1cccc(OCC(=O)Nc2ccc(Nc3ccccc3)cc2)c1	2
CC1(C)OC2OC(C(=O)Nc3ccccc3)C3OC(C)(C)OC3C2O1 (stereo not drawn)	1
COc1ccc(C2CC(=O)C3=C(C2)Nc2ccccc2NC3c2ccc(C)c([N+](=O)[O-])c2)cc1OC (stereo not drawn)	4
O=C(c1cccs1)N1CCN(Cc2ccc(Cl)cc2)CC1	-4
O=C(COc1ccc2ccccc2c1)Nc1ccc(S(=O)(=O)N2CCc3ccccc32)cc1	4
CCOc1ccc(Nc2nc(-c3cccs3)cs2)cc1	0
CC1CC(Nc2ccccc2)c2ccccc2N1C(=O)/C=C/c1ccco1 (stereo not drawn)	51*
SMILES	ER stress death
COc1cc(C2/C(=C(/O)c3ccccc3)C(=O)C(=O)N2c2cccc(C)c2)ccc1O (stereo not drawn)	9
O=C(c1ccc([N+](=O)[O-])cc1)N1CCN(Cc2cccc3ccccc23)CC1	63*
COC(=O)CN(c1ccc(C)cc1C)S(=O)(=O)c1ccccc1	0
O=C(c1ccccc1Cl)N1N=C(c2ccc(Cl)cc2)CC1(O)C(F)(F)F (stereo not drawn)	2
O=C1CC(c2ccccc2)CC2=C1C(c1ccc(F)cc1)Nc1ccccc1N2 (stereo not drawn)	8
CCOc1c(C)cc2[nH]c(C)nc2c1C	2
COc1ccc(C2CC(=O)C3=C(C2)Nc2ccccc2NC3c2cccc(Br)c2)cc1 (stereo not drawn)	25
Cc1cc(NC(=O)c2ccc(-c3ccc(Cl)cc3)o2)ccc1NC(=O)c1ccco1	62*
COc1ccc(C2CC(=O)C3=C(C2)Nc2ccccc2NC3c2ccccc2C(F)(F)F)cc1OC (stereo not drawn)	124*
COc1ccc(C2CC(=O)C3=C(C2)Nc2ccccc2NC3c2cc(OC)c(OC)cc2Br)cc1 (stereo not drawn)	4
COc1ccc(C2CC(=O)C3=C(C2)Nc2ccccc2NC3c2cc3c(cc2Cl)OCO3)cc1 (stereo not drawn)	7
C/C(=N\Nc1nc(C)cc(-c2ccccc2)n1)c1c(F)c(F)c(F)c(F)c1F	12
Cn1ncc(Cl)c1C(=O)N(C(=O)c1c(Cl)cnn1C)c1ccccn1	0
c1ccc(Oc2cccc(CN3CCN(Cc4ccccn4)CC3)c2)cc1	-2
NS(=O)(=O)c1cccc(NC(=O)c2cccs2)c1	0
O=C1CC(c2ccccc2)CC2=C1C(c1cccc(Br)c1)Nc1ccccc1N2 (stereo not drawn)	88*
COc1ccc(N=Cc2ccc(C)o2)cc1	-2
Nc1cc(NCCCO)ccc1[N+](=O)[O-]	2
CCOc1cc(/C=C2/SC(=S)N(C)C2=O)ccc1OCCOc1ccccc1C	2
COc1ccc(C2CC(=O)C3=C(C2)Nc2ccccc2NC3c2ccc(Br)s2)cc1 (stereo not drawn)	85*
CN(C)c1ccc(C2Nc3ccc(C(=O)c4ccccc4)cc3NC3=C2C(=O)CCC3)cc1 (stereo not drawn)	97*
O=[N+]([O-])c1ccc(-n2ncnc2-c2ccccc2)cc1	-4
COP(=O)(OC)C(Nc1cc(Cl)cc(Cl)c1)c1cccc(O)c1 (stereo not drawn)	-3
N#CCC(=O)N1CCN(C(c2ccccc2)c2ccccc2)CC1	-4
COc1ccc(CN2CCN(C(=O)c3cccs3)CC2)cc1OC	-9
SMILES	ER stress death
O=C1CC(c2ccccc2)CC2=C1C(c1c(F)cccc1Cl)Nc1ccccc1N2 (stereo not drawn)	105*
COc1ccc(C(=O)N2CCN(Cc3cc(OC)c(OC)c(OC)c3)CC2)cc1OC	-1
COc1ccc(CN2CCN(C(=O)c3ccc(F)cc3)CC2)cc1OCc1ccccc1	53*
NC1=NC2(CCCCC2)N=C(Nc2cccc(F)c2)N1	-1
CCc1ccc(-n2c(C)cc(/C=N/NC(=O)c3ccncc3)c2C)cc1	31
CC1=NC(=S)C(C#N)C(c2ccccc2)=C1 (stereo not drawn)	4
Cc1ccc(C(=O)NNC(=O)COc2ccc(C(C)(C)C)cc2)cc1	8
Cc1[nH]oc(=O)c1N=Nc1ccccc1C(F)(F)F	10
COc1ccccc1OCCNC(=O)c1ccc(Oc2ccccc2)cc1	52*
C(#Cc1ccccc1)CN1CCN(CC#Cc2ccccc2)CC1	5
COc1ccc(N/C(C)=C/C(=O)c2ccc(Cl)cc2)c(OC)c1	10
CCn1c2ccccc2c2cc(CN3CCN(Cc4ccccc4OC)CC3)ccc21	-2
O=C(Cn1cc(/C=C2/C(=O)NC(=S)N(c3ccccc3F)C2=O)c2ccccc21)Nc1ccccc1	5
O=C(Nc1cccc(Br)c1)c1cccs1	5
COc1ccc(C(=O)Nc2nc(C34CC5CC(CC(C5)C3)C4)cs2)cc1	8
O=C(/C=C/c1ccc([N+](=O)[O-])o1)c1ccc(Br)cc1	4
Cc1ccc(C2Nc3ccccc3NC3=C2C(=O)CC(c2ccc(Cl)cc2)C3)cc1[N+](=O)[O-] (stereo not drawn)	7
Cc1ccc(N=C(NO)c2ccc(Cl)cc2Cl)cc1	-2
O=C(CSc1nnc(-c2cccc(F)c2)n1-c1ccccc1)NCc1ccccc1	2
C/C(=N\NC(=O)c1cc(-c2ccccc2)n[nH]1)c1ccccc1	10
COc1ccc(CNc2ccc(C)c(C)c2)c(OC)c1C	-4
COc1ccc(C2CC(=O)C3=C(C2)Nc2ccccc2NC3c2ccc3c(c2)OCO3)cc1 (stereo not drawn)	5
COc1ccc(NC(=O)c2ccc(C(=O)O)cc2C(=O)O)c(OC)c1	12
COc1cc(OC)cc(C(=O)N2CCN(Cc3ccccc3C(F)(F)F)CC2)c1	73*
O=C(NCCNC(=O)c1cccs1)c1cccs1	4
